PubChem BioAssay (EPA / NIEHS)
Inconclusive results are not listed. Active and inactive are the calls of the source. Rule for the calls: active = hit-call score of the fitted dose curve at least 0.9, where 1 is the maximum; inconclusive = response in the unintended direction; inactive = score below 0.9.

How the values were obtained:
[1] = TOX21_p53_BLA_p4_viability: Viability Assessment in the Tox21 HCT-116 p53 Agonism Beta-lactamase Assay, Phase 4 (AID 2283597);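 note: hits lower the luminescence signal meaning cytotoxicity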
Outline: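 Cells plated, 5 h pre-incubation; DMSO compounds pinned (217-fold dilution); 16 h, 37C/5% CO2; CCF4-AM 2 h RT; CellTiter-Glo 30 min RT; luminescence read.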

[2] = TOX21_p53_BLA_p5_viability: Viability Assessment in the Tox21 HCT-116 p53 Agonism Beta-lactamase Assay, Phase 5 (AID 2283600)
Outline: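 4000 cells/well; 5 h pre-incubation; DMSO compounds pin-transferred, 217-fold dilution; 16 h, 37C/5% CO2; CCF4-AM 2 h RT; CellTiter-Glo 30 min RT; luminescence.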

[3] = molecular target: Cellular tumor antigen p53 (Homo sapiens) (UniProt P04637); experiment: TOX21_p53_BLA_p3_ratio: Tox21 HCT-116 p53 Agonism Beta-lactamase Assay, Ratio, Phase 3 (AID 2283596)
Outline: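 HCT116 p53-bla cells (4000/well) given compound in DMSO (217-fold dilution) after 5 h, incubated 16 h at 37C. CCF4-AM substrate 2 h at room temperature; 460/530 nm emission ratio, gain fitted against DMSO.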

[4] = molecular target: Cellular tumor antigen p53 (Homo sapiens) (UniProt P04637); experiment: TOX21_p53_BLA_p4_ratio: Tox21 HCT-116 p53 Agonism Beta-lactamase Assay, Ratio, Phase 4 (AID 2283601)
Outline: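 Signal is the blue/green (460nm/530nm) ratio of cleaved versus uncleaved CCF4-AM substrate, read after 2 h substrate loading. Cells were HCT116 carrying the p53-responsive beta-lactamase reporter, dosed 16 h at 37C, 5% CO2; CellTiter-Glo measured in parallel.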

[5] = molecular target: Cellular tumor antigen p53 (Homo sapiens) (UniProt P04637); experiment: TOX21_p53_BLA_p5_ratio: Tox21 HCT-116 p53 Agonism Beta-lactamase Assay, Ratio, Phase 5 (AID 2283599)
Outline: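 Beta-lactamase reporter ratio (blue 460 nm over green 530 nm, 405 nm excitation) after 2 h CCF4-AM loading, in HCT-116 cells exposed 16 h at 37 C to compounds pinned at 217-fold dilution. Increases relative to DMSO baseline scored.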

Cellular tumor antigen p53 (Homo sapiens), sequence (P04637 whole entry, looked up): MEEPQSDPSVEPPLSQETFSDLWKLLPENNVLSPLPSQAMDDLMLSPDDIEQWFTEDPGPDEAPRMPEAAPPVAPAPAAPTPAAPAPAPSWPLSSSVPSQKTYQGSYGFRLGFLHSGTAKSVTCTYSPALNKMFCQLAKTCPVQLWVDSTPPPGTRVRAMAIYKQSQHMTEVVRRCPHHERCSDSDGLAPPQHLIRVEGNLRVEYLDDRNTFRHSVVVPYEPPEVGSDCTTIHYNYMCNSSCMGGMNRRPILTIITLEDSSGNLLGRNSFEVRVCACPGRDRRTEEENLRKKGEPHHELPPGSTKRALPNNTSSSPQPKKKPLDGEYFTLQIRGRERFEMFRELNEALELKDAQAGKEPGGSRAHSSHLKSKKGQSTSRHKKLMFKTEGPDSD

Structure (SMILES): C=CC(=O)CC
- outcome [1]: inactive

Structure (SMILES): CC(=O)[C@@]1(O)CC[C@H]2[C@@H]3C=C(Cl)C4=CC(=O)[C@@H]5C[C@@H]5[C@]4(C)[C@H]3CC[C@@]21C
- outcome [1]: inactive
- outcome [2]: inactive

Structure (SMILES): Cc1ccc(C(=O)c2ccc(CC(=O)O)n2C)cc1
- outcome [3]: inactive
- outcome [4]: inactive

Structure (SMILES): Cc1onc(-c2c(Cl)cccc2Cl)c1C(=O)N[C@@H]1C(=O)N2[C@@H]1SC(C)(C)[C@@H]2C(=O)O
- outcome [1]: inactive

Structure (SMILES): Nc1c(Cl)cc(Cl)cc1Cl
- outcome [1]: inactive
- outcome [5]: inactive
- outcome [4]: inactive

Structure (SMILES): Cc1cccc(C)c1NC(=O)CN1CCCC1
- outcome [1]: inactive
- outcome [5]: inactive
- outcome [4]: inactive

Structure (SMILES): O=C1C(CCS(=O)c2ccccc2)C(=O)N(c2ccccc2)N1c1ccccc1 (stereo not drawn)
- outcome [3]: inactive
- outcome [4]: inactive

Structure (SMILES): Fc1ccccc1-c1ccccc1
- outcome [1]: inactive
- outcome [5]: inactive
- outcome [2]: inactive

Structure (SMILES): O=C(NNCS(=O)(=O)O)c1ccncc1
- outcome [1]: inactive
- outcome [5]: inactive
- outcome [4]: inactive

Structure (SMILES): ClC/C=C\CCl
- outcome [3]: inactive
- outcome [4]: inactive

Structure (SMILES): Nc1nc(N)c(-c2ccccc2)s1
- outcome [1]: inactive
- outcome [5]: inactive
- outcome [2]: inactive
- outcome [4]: inactive

Structure (SMILES): O=C(O)C=Cc1ccc(C=CC(=O)O)cc1
- outcome [1]: inactive

Structure (SMILES): CN1CCN(C2=Nc3ccccc3Oc3ccc(Cl)cc32)CC1
- outcome [1]: inactive
- outcome [5]: inactive
- outcome [4]: inactive

Structure (SMILES): CN(C)CC/C=C1\c2ccccc2COc2ccccc21
- outcome [3]: inactive
- outcome [4]: inactive

Structure (SMILES): CCC(=O)CC
- outcome [1]: inactive

Structure (SMILES): Clc1ccc2nsnc2c1NC1=NCCN1
- outcome [3]: inactive
- outcome [2]: inactive
- outcome [4]: inactive

Structure (SMILES): CN1[C@@H]2CC[C@H]1CC(OC(=O)c1c[nH]c3ccccc13)C2 (stereo partly drawn)
- outcome [3]: inactive
- outcome [4]: inactive

Structure (SMILES): COC(=O)N[C@H](C(=O)N[C@@H](Cc1ccccc1)[C@@H](O)CN(Cc1ccc(-c2ccccn2)cc1)NC(=O)[C@@H](NC(=O)OC)C(C)(C)C)C(C)(C)C
- outcome [1]: inactive
- outcome [5]: inactive
- outcome [4]: inactive

Structure (SMILES): OCCCCCCCl
- outcome [3]: inactive
- outcome [4]: inactive

Structure (SMILES): CS(=O)(=O)NC(=O)CCC/C=C\C[C@H]1C(=O)C[C@@H](O)[C@@H]1/C=C/[C@H](O)COc1ccccc1
- outcome [1]: inactive

Structure (SMILES): C[C@H]1c2cccc(O)c2C(O)=C2C(=O)[C@]3(O)C(O)=C(C(N)=O)C(=O)[C@@H](N(C)C)[C@@H]3[C@@H](O)[C@@H]21
- outcome [1]: inactive

Structure (SMILES): NC(=O)[C@@H]1C[C@]2(NC(=O)NC2=O)c2cc(F)ccc2O1
- outcome [1]: inactive
- outcome [5]: inactive
- outcome [2]: inactive
- outcome [4]: inactive

Structure (SMILES): Cc1ccc(C=O)cc1C
- outcome [1]: inactive
- outcome [5]: inactive

Structure (SMILES): O=C(O)c1cc(O)c2c(c1)[O][Bi][O]2
- outcome [1]: inactive

Structure (SMILES): CCNC(=O)NCCCOc1cccc(CN2CCCCC2)c1
- outcome [3]: inactive
- outcome [4]: inactive

Structure (SMILES): Nc1ccc(Cl)cc1[N+](=O)[O-]
- outcome [3]: inactive
- outcome [5]: inactive
- outcome [4]: inactive

Structure (SMILES): COc1ccc(CCNCC(O)COc2cccc(C)c2)cc1OC (stereo not drawn)
- outcome [1]: inactive

Structure (SMILES): NC[C@H]1O[C@H](O[C@H]2[C@H](O)[C@@H](O[C@H]3O[C@H](CO)[C@@H](O)[C@H](N)[C@H]3O)[C@H](N)C[C@@H]2N)[C@H](N)[C@@H](O)[C@@H]1O
- outcome [3]: inactive
- outcome [5]: inactive
- outcome [4]: inactive

Structure (SMILES): CN1CCN(CCC(=O)N2c3ccccc3Sc3ccc(C(F)(F)F)cc32)CC1
- outcome [3]: inactive
- outcome [4]: inactive

Structure (SMILES): CCCCCCCC/C=C\CCCCCCCC(=O)OCCOC(=O)CCCCCCC/C=C\CCCCCCCC
- outcome [1]: inactive
- outcome [5]: inactive
- outcome [2]: inactive
- outcome [4]: inactive

Structure (SMILES): C=COCCCCO
- outcome [1]: inactive
- outcome [4]: inactive

Structure (SMILES): O=C(O)CNC(=O)c1ccc(CO)o1
- outcome [5]: inactive
- outcome [4]: inactive

Structure (SMILES): CC(C)CCOC(=O)C=Cc1ccccc1
- outcome [5]: inactive
- outcome [2]: inactive

Structure (SMILES): Nc1ccc(S(=O)(=O)Nc2ccccc2)cc1
- outcome [5]: inactive
- outcome [4]: inactive

Structure (SMILES): Cc1ccc(CO)cc1
- outcome [5]: inactive
- outcome [2]: inactive
- outcome [4]: inactive

Structure (SMILES): c1cnc2cc3c(cc2n1)[C@@H]1CNC[C@H]3C1
- outcome [5]: inactive
- outcome [4]: inactive

Structure (SMILES): Cc1ccnc(NS(=O)(=O)c2ccc(N)cc2)n1
- outcome [5]: inactive
- outcome [2]: inactive
- outcome [4]: inactive

Structure (SMILES): CO[C@@]1(NC(=O)CSC[C@@H](N)C(=O)O)C(=O)N2C(C(=O)O)=C(CSc3nnnn3C)CS[C@@H]21
- outcome [5]: inactive
- outcome [2]: inactive

Structure (SMILES): CC(C)N(C)C
- outcome [5]: inactive
- outcome [2]: inactive

Structure (SMILES): CCCCCC/C=C/C(=O)OC
- outcome [5]: inactive

Structure (SMILES): Cl.Cl.N.N.[Cl-].[Cl-].[Pt+2]
- outcome [5]: inactive

Structure (SMILES): Nc1ccc([N+](=O)[O-])c(N)c1
- outcome [1]: inactive
- outcome [4]: inactive

Structure (SMILES): Nc1nc(CC(=O)O)cs1
- outcome [1]: inactive
- outcome [4]: inactive

Structure (SMILES): CN[C@H]1CCc2cc(OC)c(OC)c(OC)c2-c2ccc(OC)c(=O)cc21
- outcome [5]: inactive
- outcome [4]: inactive

Structure (SMILES): CCOc1ccc2ccccc2c1C(=O)N[C@@H]1C(=O)N2[C@@H]1SC(C)(C)[C@@H]2C(=O)O
- outcome [5]: inactive
- outcome [4]: inactive

Structure (SMILES): Cc1ccccc1N=Nc1ccc(N=Nc2c(O)ccc3ccccc23)c(C)c1
- outcome [2]: inactive
